Experimental data from PubChem BioAssay AID488969 (Vanderbilt High Throughput Screening Facility, 2010).
Over roughly 110,000 compounds, “z-score” has its median near -0.1; the highest 2% begin near 2. Shown is part of a subset that was picked to be rich in the highest values. The source made the active and inactive calls.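 Rule for the calls: active = z-score in the third read window above 3 or below -3; inactive = the rest.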

What follows are molecules tested against Metabotropic glutamate receptor 8 (Rattus norvegicus) (UniProt P70579) (assay: mGluR8 Gi/Go-coupled signaling modulation – cell-based, rat, thallium flux, HTS, primary screen (AID 488969)). Details: HEK293 rat mGluR8, GIRK (G protein-gated inwardly rectifying potassium channel) thallium flux, FluoZin2; at 10 µM; stronger effect = higher value; submaximal glutamate (EC20) added with thallium.
Sequence of Metabotropic glutamate receptor 8 (Rattus norvegicus) (P70579 whole entry, looked up): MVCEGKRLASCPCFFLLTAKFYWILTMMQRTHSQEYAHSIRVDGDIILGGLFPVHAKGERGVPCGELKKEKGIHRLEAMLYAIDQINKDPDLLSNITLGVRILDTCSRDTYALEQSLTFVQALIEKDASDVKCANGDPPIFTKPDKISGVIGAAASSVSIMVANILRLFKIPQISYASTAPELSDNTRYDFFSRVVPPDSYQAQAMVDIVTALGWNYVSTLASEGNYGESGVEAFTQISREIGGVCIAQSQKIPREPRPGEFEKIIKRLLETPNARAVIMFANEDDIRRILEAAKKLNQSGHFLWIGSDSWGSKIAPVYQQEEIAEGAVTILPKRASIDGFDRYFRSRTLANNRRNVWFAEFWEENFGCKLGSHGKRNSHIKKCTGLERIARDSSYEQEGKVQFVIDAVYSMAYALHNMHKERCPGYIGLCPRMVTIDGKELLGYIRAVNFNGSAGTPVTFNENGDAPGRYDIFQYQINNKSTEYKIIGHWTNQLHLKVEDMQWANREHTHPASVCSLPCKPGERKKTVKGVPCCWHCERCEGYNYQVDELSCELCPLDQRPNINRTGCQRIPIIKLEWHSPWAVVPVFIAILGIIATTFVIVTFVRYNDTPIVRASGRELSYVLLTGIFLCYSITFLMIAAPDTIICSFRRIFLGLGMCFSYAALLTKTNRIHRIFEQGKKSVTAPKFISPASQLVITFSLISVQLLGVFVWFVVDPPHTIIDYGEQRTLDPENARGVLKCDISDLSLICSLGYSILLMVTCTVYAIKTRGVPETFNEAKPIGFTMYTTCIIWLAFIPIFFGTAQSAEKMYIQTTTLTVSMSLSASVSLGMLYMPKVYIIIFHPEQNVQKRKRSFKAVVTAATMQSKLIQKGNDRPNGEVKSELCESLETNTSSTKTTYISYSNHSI

SMILES	z-score
N#CNC(=Nc1cccc(F)c1)SCc1cccc(F)c1	-0.141
Cc1nn(CC(O)COc2ccc3c(c2)CCC3)c(C)c1C (stereo not given)	-0.0908
CCOC(=O)CSc1cc(CSc2ccccc2)nc(-c2ccccc2)n1	4.85 (active)
COc1ccc(OC)c(N(CC(=O)Nc2cccnc2)S(=O)(=O)c2ccccc2)c1	-0.398
O=C(/C=C/c1ccccn1)c1ccc(Br)cc1O	-0.442
CCOC(=O)C1CCCN(C(=O)c2ccccc2SCCOC)C1 (stereo not given)	0.188
COc1ccccc1CCNCc1ccc(OC)c(OCc2ccccc2)c1	0.696
O=C(CCS(=O)(=O)c1ccc(Cl)cc1)NCCN1C(=O)S/C(=C\c2ccccc2F)C1=O	-0.162
O=c1c2c(n3nnnc3n1Cc1ccccc1)-c1ccccc1CC21CCCC1	0.0259
Nc1nc(SCC(=O)NCCCO)nc2sc3c(c12)CCC3	1.08
Cc1ccccc1C(=O)Oc1ccc(Br)cc1C(=S)N1CCCC1	-0.342
C=CCNc1nc(-c2ccccc2)c(C(=O)OCC)cc1C#N	-0.303
COc1ccc(NS(=O)(=O)c2c(C)n(C)c(=O)n(C)c2=O)cc1OC	-0.0428
COc1ccc(NC2CS(=O)(=O)CC2NCc2ccccc2)cc1 (stereo not given)	0.261
Cc1ccc2c(c1)NC(=O)C(CC(=O)NCCCN1CCCC1)O2 (stereo not given)	0.515
Nc1nc2n(n1)C(c1ccco1)CC(c1ccccc1)N2 (stereo not given)	-0.0773
Fc1ccc(C(c2nnnn2Cc2cccs2)N2CCN(C3CCCC3)CC2)cc1 (stereo not given)	1.73
CNCCCOc1ccc(C(C)(C)c2ccccc2)cc1	0.32
CCC1(C)Cc2c(sc3c2c(=O)n(-c2ccccc2)c(=O)n3C)CO1 (stereo not given)	-0.673
CCN=C1SCC(=O)N1c1ccc(OC)cc1	-0.307
O=c1c2ccccc2[nH]c(=S)n1CCCN1CCOCC1	0.0674
O=c1ccc2cc(S(=O)(=O)Nc3ccc(F)cc3)ccc2o1	-0.226

SMILES	z-score
CCc1cccc(NC(=O)NC2CCCCC2)c1	4.38 (active)
CC1CCN(C(=S)Nc2ccc(SC(F)F)cc2)CC1	0.000321
Cc1ccc(-n2nc(-c3cccnc3)cc2C(=O)N2CCOCC2)c(C)c1	0.372
Cc1cccc(C)c1NC(=O)C(NC(=O)c1ccccn1)c1ccccc1[N+](=O)[O-] (stereo not given)	0.95
O=C(c1cccc(Br)c1)c1cn(-c2ccccc2)nc1C(=O)c1ccccc1	-0.106
COc1ccc(Cl)cc1N(CC(=O)Nc1ccccc1SC)S(C)(=O)=O	0.203
CCN(CC)CCNC(=O)c1cc2c(=O)n(C)c3ccccc3c2n1C	1.25
Cc1ccc(-n2ncc3c(SCc4cccc(C)c4)ncnc32)cc1	2.66
CCOC(=O)Cc1csc(NC(=S)NC(=O)C(C)(C)C)n1	1.73
Cc1cc(N2CCOCC2)n2nc(C)c(-c3ccccc3)c2n1	4.01 (active)
O=C(NNS(=O)(=O)c1ccc(Cl)cc1)c1sccc1-n1cccc1	0.249
Cc1ccc(-c2cc(C(=O)NCc3cnn(C)c3C)c3cc(Br)ccc3n2)cc1	-0.453
Clc1ccc(-c2nnc(NC3=NCCCCC3)o2)cc1	0.0658
Cc1ccc(C)c(Oc2ncnc(N)c2[N+](=O)[O-])c1	0.623
CCCCC1CC1C(=O)Nc1ncc2c(n1)CC(C)(C)CC2=O (stereo not given)	-0.185
CCn1c(=O)c(-c2ccccc2)c(O)c2ccccc21	1.28
CCN1CCN(C(=O)c2cc3sccc3n2CC(=O)c2ccccc2)CC1	-0.119
O=C(c1cc(-c2ccccc2)on1)N1CCN(C(=O)c2ccco2)CC1	2.21
COc1cccc(C(=O)N2N=C(c3cccc(OC)c3)CC2(O)C(F)(F)F)c1 (stereo not given)	0.00352
c1ccc(-c2nnc3ccc(N4CCCC4)nn23)cc1	-4.38 (active)
Cc1cc(C(=O)N2CCC(Cc3ccccc3)CC2)ccc1[N+](=O)[O-]	-0.573
O=C(Nc1nnc(CSCc2ccc(F)cc2)s1)c1ccc([N+](=O)[O-])cc1	2.51

SMILES	z-score
CCn1c(NCc2ccco2)nc2c1c(=O)n(C)c(=O)n2C	0.397
NC(=O)c1ccc(NC(=O)COC(=O)CC(NC(=O)c2ccccc2Cl)c2ccccc2)cc1 (stereo not given)	1.26
O=C(CC(=O)c1ccccc1O)c1ccc(F)cc1	7.61 (active)
COc1cc(NC(=O)Cn2nnc(-c3ccncc3)n2)cc(OC)c1	0.284
CCOC(=O)c1cnc(-c2ccccc2)nc1Oc1ccccc1	-0.19
CCC(C)(C(=O)NC1CCCCC1)N(C(=O)C1CCC(=O)N1)c1ccccc1 (stereo not given)	0.963
COc1ccc(-c2nnc(Nc3nc4c(OC)cccc4s3)o2)cc1	17.1 (active)
O=C(O)c1ccc(N2C(=O)c3cccc(Oc4ccc(Cl)cc4)c3C2=O)cc1	0.79
COc1cc(NCCCCCCCN)c2ncccc2c1	2.78
S=c1[nH]nc(COc2ccc(Cl)cc2)n1C1CCCCC1	1.31
CCCc1cc(-c2nc(-c3ccc(Cl)cc3)cs2)ccn1	-0.136
Cc1cc(C)n(-c2ccc(C(=O)OCC(=O)Nc3ccc(Cl)c(S(=O)(=O)N(C)C)c3)cc2)n1	15.5 (active)
COC(=O)COc1ccc(S(=O)(=O)N2CCc3ccccc3C2)cc1	-0.687
CCSc1cc(N2CCCC2)nc(-c2ccccc2Cl)n1	-0.31
Oc1cccc(NC(=S)Nc2ccc(SC(F)F)cc2)c1	2.92
Cc1ccc(C)c(NC(=O)c2cc(-c3ccccc3)nn2-c2ccccc2)c1	2.08
CN(CCNC(=O)c1cc2c(=O)n(C)c3ccccc3c2n1C)Cc1ccccc1	2.77
Cc1nc(-c2ccccc2)sc1C(=O)CSc1ccc(Br)cc1	-0.108
CCOc1cc(/C=N/NC(=O)CNc2ccc(C)cc2)ccc1OC(=O)c1ccccc1	0.0308
Cc1cc(SC(C)C(=O)NCC(=O)Nc2ccc(F)c(F)c2F)nc2ccccc12 (stereo not given)	-0.101
CC1CCCN(C(=O)CCCn2c(=S)[nH]c3ccccc3c2=O)C1 (stereo not given)	4.5 (active)
Cc1cccc(NC(=O)CSc2nc3ccc(NC(=O)CSc4nnnn4-c4ccccc4)cc3s2)c1C	0.181

SMILES	z-score
O=c1c2ccc(Cl)cc2nc(-c2cccc(C(F)(F)F)c2)n1O	10.9 (active)
COc1ccc(NC(=O)Cc2coc3cc(C)c(C(C)C)cc23)cc1S(=O)(=O)N1CCOCC1	-0.503
CCCn1c(=S)[nH]c2cc(C(=O)N3CCc4ccccc43)ccc2c1=O	1.07
CCn1c(-c2csc3c2CCC(C)C3)n[nH]c1=S (stereo not given)	1.49
CC1=C(C(=O)OC(C)C)C(c2cncc(-c3ccc(F)cc3)c2)C(C#N)=C(N)O1 (stereo not given)	-0.367
CCCCC1=C([O-])C2N=CC=CC2=[N+](c2ccccn2)C1=O (stereo not given)	-0.104
CCOc1ccc2nc(NC(=O)CN3CCN(C)CC3)sc2c1	0.433
Cc1cc(C(=O)NCc2ccccc2F)cs1	-0.288
CC(C)/C=N/NC(=O)c1ccc(Cl)cc1	-0.254
COc1ccc(OCCN2CCN(C3CC(=O)N(CCC(C)C)C3=O)CC2)cc1 (stereo not given)	-0.363
O=C(Cc1ccccc1)N/N=C/c1cccn1-c1ccc([N+](=O)[O-])cc1	3.83 (active)
O=C(NC(=S)NNC(=O)c1ccccc1[N+](=O)[O-])c1ccccc1	-0.00864
O=C(c1cc2sccc2n1Cc1ccc(F)cc1)N1CCCc2ccccc21	0.225
C=CCNCc1cccn1-c1sc2c(c1C#N)CCCC2	2.43
COC(=O)CC1COc2ccccc2N1C(=O)c1ccc(C(C)(C)C)cc1 (stereo not given)	-0.191
Cc1ccc2cccc(NC(=S)NC(=O)c3c(Br)cnn3C)c2n1	0.727
CC(C)c1nc(NCCN2CCOCC2)c(C#N)c2c1COC(C)(C)C2	-0.502
Cc1ccc(NC(=S)N2CCOCC2)cc1	-0.0267
O=C(Cc1cccs1)N(Cc1ccco1)C1(C(=O)NC2CCCCC2)CCCCC1	1.89
CC(C)(C)c1ccc(OCCON2C(=O)CCC2=O)c(Cl)c1	3.08 (active)
CCC1(C)OCC(Cn2c3ccccc3c3ccccc32)O1 (stereo not given)	3.89 (active)
Cc1ccc(C(=O)CSc2nnc(-c3ccccc3)o2)cc1	0.068

SMILES	z-score
Cn1c(=O)[nH]c2sc3c(c2c1=O)CC(C)(C)OC3	-0.263
Cc1cc(C)n(C(=O)CNC(=O)C(c2ccccc2)c2ccccc2)n1	-0.473
CCOc1cc(CNCCSc2nnnn2C)cc(Br)c1OCc1ccccc1	2.3
O=C(NCC1CCCO1)C(c1cccs1)N(C(=O)c1ccc(-c2ccccc2)[nH]1)C1CCCC1 (stereo not given)	-0.0712
Cc1ccc(CO/N=C\Cc2snc(Sc3ncc(C(F)(F)F)cc3Cl)c2C#N)cc1	0.0198
COc1cc(C)c(Br)cc1S(=O)(=O)N1CCCC1	0.188
COC(=O)c1cc2c(s1)-c1ccccc1OC2	-0.0119
CCN1CCN(Cc2cccc(Oc3ccc(Cl)cc3)c2)CC1	0.924
COCCNC(=O)/C(C#N)=C/c1ccc(-c2ccc(S(=O)(=O)N3CCOCC3)cc2)o1	-0.137
O=C1COc2ccc(C(=O)c3ccccc3C(=O)NCc3ccco3)cc2N1	0.0372
COc1ccc(-n2c(COc3ccc4ccccc4c3)nnc2SCC(=O)NCc2ccco2)cc1	0.832
COc1cc(-c2nc(-c3ccc(Br)o3)no2)cc(OC)c1OC	-0.294
COCCn1c(SCc2nc3sc(C(=O)OC)c(C)c3c(=O)[nH]2)nc2ccccc21	0.877
CCc1nc(N2CCN(S(=O)(=O)c3ccc(Br)cc3)CC2)c2c(C)c(C)sc2n1	-0.0531
CCc1ccc(S(=O)(=O)NCCc2csc(-c3cccnc3)n2)s1	-0.459
CC1CCc2nn(CC(=O)NC3CCCC3)cc2C1 (stereo not given)	-0.653
CCCCCn1c(CN(C)Cc2ccccc2)nc2c1c(=O)n(C)c(=O)n2C	0.218
CCCCc1c(O)nc(SCC(=O)N2CCOCC2)[nH]c1=O	0.0929
CC(C)(C)NC(=O)c1cc(Cl)ccc1[N+](=O)[O-]	-0.172
Cc1ccc(-c2nnc(SCC(=O)N3CCN(c4ccccc4)CC3)o2)cc1	-1.07
O=C(CN1CCCC1)Nc1c2c(nc3ccccc13)N(Cc1ccccc1)CC2	1.74
CCNC(=O)C1CCCN1S(=O)(=O)c1ccc(OC)cc1 (stereo not given)	0.787
